Results reported in PubChem BioAssay (NCI).
About 83,000 compounds went through this panel and 20% of them were active in at least one assay; those are over-represented in the sample as a whole.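 In brief: 96-well plates, 48 h treatment, single concentration, percent growth endpoint.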 Unmarked numbers belong to inactive results. The source made the active and inactive calls. Rule for the calls: active = growth percent below 10; inactive = the rest.

Assays:
Experiment in all cases: NCI-60 one-dose screen, 48 h (100 = growth as untreated, 0 = no growth, -100 = all killed)
Settings in all cases: 10 µM unless noted
SR leukemia = tested on: SR leukemia
RPMI-8226 leukemia = tested on: RPMI-8226 leukemia
OVCAR-8 ovarian = tested on: OVCAR-8 ovarian
OVCAR-5 ovarian = tested on: OVCAR-5 ovarian
OVCAR-4 ovarian = tested on: OVCAR-4 ovarian
SK-OV-3 ovarian = tested on: SK-OV-3 ovarian
IGROV1 ovarian = tested on: IGROV1 ovarian
OVCAR-3 ovarian = tested on: OVCAR-3 ovarian
HS 578T breast = tested on: HS 578T breast
NCI/ADR-RES ovarian = tested on: NCI/ADR-RES ovarian
T-47D breast = tested on: T-47D breast
BT-549 breast = tested on: BT-549 breast
MDA-MB-435 melanoma = tested on: MDA-MB-435 melanoma
SW-620 colon = tested on: SW-620 colon
MCF7 breast = tested on: MCF7 breast
HCT-116 colon = tested on: HCT-116 colon
HCC-2998 colon = tested on: HCC-2998 colon
KM12 colon = tested on: KM12 colon
MDA-MB-468 breast = tested on: MDA-MB-468 breast

| SMILES | growth (SR leukemia) | growth (RPMI-8226 leukemia) | growth (OVCAR-8 ovarian) | growth (OVCAR-5 ovarian) | growth (OVCAR-4 ovarian) | growth (SK-OV-3 ovarian) | growth (IGROV1 ovarian) | growth (OVCAR-3 ovarian) | growth (HS 578T breast) | growth (NCI/ADR-RES ovarian) | growth (T-47D breast) | growth (BT-549 breast) | growth (MDA-MB-435 melanoma) | growth (SW-620 colon) | growth (MCF7 breast) | growth (HCT-116 colon) | growth (HCC-2998 colon) | growth (KM12 colon) | growth (MDA-MB-468 breast) |
| --- | --- | --- | --- | --- | --- | --- | --- | --- | --- | --- | --- | --- | --- | --- | --- | --- | --- | --- | --- |
| COc1cc(CNC(=O)C[C@H](C)CCC=C(C)C)ccc1OCc1cn(-c2cccc(C(F)(F)F)c2)nn1 | 41.5% | 89.8% | 28.1% | 97.5% | 45.1% | 89% | 102% | 103% | 94.3% | 44% | 32.4% | 92.3% | 74.9% | 38.7% | 56.8% | 12.5% | 111% | 85% | 64.9% |
| COc1ccc2c(c1)C(Sc1ccc(Cl)cc1)c1c(nc(N)c(C#N)c1N)O2 (stereo not given) | -3.94% (active) | 29.4% | 73.6% | 108% | 73.5% | 107% | 25.9% | 93.2% | 45.8% | 73.6% | 55% | 12.4% | 75.8% | 58.1% | 26.7% | 48% | 94.2% | 47% | – |
| O=C(N/N=C/c1ccoc1)c1[nH]c2ccc(Br)cc2c1-c1ccccc1 | -13.1% (active) | 2.8% (active) | -47.6% (active) | -100% (active) | -86.8% (active) | -83.6% (active) | -87.4% (active) | -45.8% (active) | -28% (active) | -72.5% (active) | -74.7% (active) | -90.3% (active) | -96% (active) | -83.6% (active) | -70.3% (active) | -75.8% (active) | -100% (active) | -25.4% (active) | – |
| Cc1ccc(/C=C/C(=O)c2ccc(S(=O)(=O)NCCNc3nc(N(C)C)nc(N4CCOCC4)n3)cc2)cc1 | -36.4% (active) | -15.6% (active) | 88.8% | 97.6% | 91.6% | 90.5% | 102% | 109% | 97.9% | 86.2% | 69.6% | 97.3% | 74.8% | 29.1% | 7.32% (active) | -21.6% (active) | 114% | 21.1% | – |
| CCOc1ccccc1NC(=O)N/C(N)=N/c1nc2ccccc2s1 | 5.36% (active) | 0.173% (active) | -15.2% (active) | 16.9% | 33.9% | 9.18% (active) | 22.7% | -10.7% (active) | 60.8% | -14.1% (active) | 41.5% | 23.1% | -21.6% (active) | 25.5% | 11% | -5.6% (active) | 13.1% | -0.458% (active) | – |
| O=Cc1cncc(-c2ccc3ncnc(N4CCc5cc(F)c(Cl)cc54)c3c2)c1 | -4.69% (active) | 15.4% | 39.8% | 27.6% | 43.4% | 4.6% (active) | -41.2% (active) | 25.2% | -17.9% (active) | 34.8% | 23.7% | -7.41% (active) | 46.2% | 23.4% | 1.77% (active) | 33.7% | 64% | 81.8% | – |
| O=C(NNC(=S)NCCc1ccccc1)c1ccc(OCc2nc3ccc(Cl)cc3[nH]2)cc1 | 54.2% | 49.1% | 86.2% | 113% | 49.7% | 102% | 80.3% | 68.2% | 81.2% | 93.9% | 39.4% | 61.5% | 84.3% | 129% | 34.2% | 64.3% | 104% | 63% | 61.4% |
| CCOc1ccccc1[C@H]1C(C(=O)c2ccc(Cl)cc2)C2(N[C@@H]1c1ccccc1)C(=O)Nc1ccc(Br)cc12 (stereo not given in full) | -45.6% (active) | 5.23% (active) | 12.1% | -20.8% (active) | 13.7% | 24.4% | 1% (active) | -4.84% (active) | -5.81% (active) | -46.7% (active) | 13.2% | -67.7% (active) | -59.3% (active) | 15.8% | -11.9% (active) | -92.6% (active) | -22% (active) | -9.26% (active) | -21.5% (active) |
| CCc1ccccc1NC(=O)N/C(N)=N/c1nc2ccccc2s1 | 7.38% (active) | 15.7% | -26.6% (active) | 0.307% (active) | 16.7% | 7.32% (active) | 20% | -30.2% (active) | 27.1% | -30.4% (active) | 55.8% | -12% (active) | -46.7% (active) | 21.3% | 11% | -26.2% (active) | 3.52% (active) | -3.54% (active) | -21.2% (active) |
| COc1ccc2c(c1)C(Sc1ccc(Br)cc1)c1c(nc(N)c(C#N)c1N)O2 (stereo not given) | 46.5% | 87.1% | 87% | 113% | 92.4% | 98.1% | 59.1% | 114% | 88.8% | 86.5% | 80.3% | 56.1% | 88% | 80.1% | 61.9% | 75.1% | 111% | 74.7% | 97.1% |
| Cc1[nH]nc2ccc3nc(-c4cn[nH]c4C(F)(F)F)c4c(c3c12)CCCC4 | 16.6% | 1.04% (active) | 4.15% (active) | 3.15% (active) | 29.6% | -54.2% (active) | -42.4% (active) | -15% (active) | -28.6% (active) | 19.8% | 3.05% (active) | -82.4% (active) | 21.6% | -31.1% (active) | 5.54% (active) | -49% (active) | -16.6% (active) | 9.09% (active) | -45.6% (active) |
| COc1ccc2nc(NC(=O)c3ccc(N(C)C)cc3)sc2c1 | 42.5% | 31.9% | 75.7% | 93% | 75% | 111% | 99.5% | 94.5% | 95.9% | 52.9% | 69% | 58.7% | 79.8% | 91.8% | 44.7% | 79.8% | 98.2% | 57.8% | 41.1% |
| O=C(Cc1c(-c2ccccc2[N+](=O)[O-])n(-c2ncnc3c2c(-c2ccccc2)c(-c2ccccc2)n3Cc2ccccc2)[nH]c1=O)c1ccc(Cl)c(Cl)c1 | 14.2% | -3.03% (active) | 25.5% | 55.1% | 19.2% | 39.3% | 25.2% | 14.2% | 22% | 50.7% | 6.14% (active) | -17.2% (active) | 2.32% (active) | 31.3% | 11.9% | 13.7% | 24.9% | 15.7% | -23.5% (active) |
| CN1C(=O)/C(=C\C(=O)c2cc3ccccc3oc2=O)c2ccccc21 | 38% | 62.3% | 47.3% | 84.3% | 74.8% | 80.8% | 82.3% | 51.8% | 57.3% | 53.3% | 67.4% | 27.8% | 85.4% | 27.1% | 46.5% | 52.6% | 74.2% | 85.1% | 28.8% |
| CC(=O)c1ccc2c(N)c(C(=O)Nc3ccc(C(F)(F)F)cc3)sc2n1 | 39.3% | 37.3% | 61.1% | 92.8% | 35.6% | 89.1% | 93.5% | 94.4% | 84.2% | 34.8% | 18.1% | 43.4% | 48.1% | 80.1% | 27.8% | 31% | 83.6% | 56.7% | 10.6% |
